Some test systems named below: SR leukemia; RPMI-8226 leukemia; OVCAR-8 ovarian; OVCAR-5 ovarian; SK-OV-3 ovarian; IGROV1 ovarian; OVCAR-3 ovarian; HS 578T breast; NCI/ADR-RES ovarian; T-47D breast; BT-549 breast; MDA-MB-435 melanoma; SW-620 colon; MCF7 breast; HCT-116 colon; HCC-2998 colon; KM12 colon; OVCAR-4 ovarian.
Holding throughout (assay): NCI-60 one-dose screen, 48 h (100 = growth as untreated, 0 = no growth, -100 = all killed)
Holding throughout (settings): 10 µM unless noted

This is part of a sample that, as a whole, favours compounds with a hit. Of some 83,000 tested, about 20% had one in any assay.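 Cell lines were cultured in 96-well plates, exposed to a single compound concentration, and assessed for percent growth 48 hours later.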 Values without a mark were called inactive. The source made the active and inactive calls. The calls were made as follows: active = growth percent below 10; inactive = the rest.

Consider `O=C(N/N=C\c1ccccc1O)C1CC1`, for which the growth was 104% in the test with SR leukemia; 107% in the test with RPMI-8226 leukemia; 93.5% with OVCAR-8 ovarian; 117% in the test on OVCAR-5 ovarian; 101% in the test with SK-OV-3 ovarian; 95% in the test on IGROV1 ovarian. The growth in the test on OVCAR-3 ovarian is 102%; in the test on HS 578T breast, 115%; in the test on NCI/ADR-RES ovarian it was 92.8%; in the test with T-47D breast it was 86.8%; with BT-549 breast, 112%; in the test with MDA-MB-435 melanoma, 112%. The growth with SW-620 colon is 108%; in the test with MCF7 breast it was 102%; in the test with HCT-116 colon, 107%; in the test on HCC-2998 colon, 103%; in the test on KM12 colon it was 100%.

With `Cn1cc(-c2nc(-c3c[nH]c4ncccc34)cs2)c2cc(F)ccc21`, the growth in the test on SR leukemia was 13.7%; with RPMI-8226 leukemia, 36.4%; with OVCAR-8 ovarian, 51.4%; in the test with OVCAR-5 ovarian, 21.4%; in the test with SK-OV-3 ovarian it was 55.9%; in the test on IGROV1 ovarian it was 26.5%. In addition, the growth is 21% with OVCAR-3 ovarian; 66.8% in the test on HS 578T breast; 8.92% (active) in the test with NCI/ADR-RES ovarian; 24.3% in the test with T-47D breast; 58% in the test on BT-549 breast; 0.641% (active) in the test with MDA-MB-435 melanoma. In addition, the growth was 31.8% in the test with SW-620 colon; 7.84% (active) in the test with MCF7 breast; 20.3% in the test with HCT-116 colon; 20.5% with HCC-2998 colon; -12.7% (active) with KM12 colon.

As to `CCN1CCN(C(=O)[C@]23CCC(C)(C)C[C@H]2C2=CC[C@@H]4[C@@]5(C)CC/C(=N/O)C(C)(C)[C@@H]5CC[C@@]4(C)[C@]2(C)CC3)CC1`, the growth in the test with SR leukemia is 0.702% (active); with RPMI-8226 leukemia, 16.6%; in the test with OVCAR-8 ovarian it was 56.9%; with OVCAR-5 ovarian it was 78.1%; in the test on SK-OV-3 ovarian, 105%; in the test with IGROV1 ovarian, 68%. The growth in the test on OVCAR-3 ovarian was 53.5%; in the test with HS 578T breast, 84.2%; in the test with NCI/ADR-RES ovarian, 60.1%; in the test on T-47D breast it was 36.6%; with BT-549 breast, 87.2%; with MDA-MB-435 melanoma, 66.1%. Moreover, the growth with SW-620 colon is 22.4%; in the test with MCF7 breast, 37.5%; in the test with HCT-116 colon it was 19%; in the test with HCC-2998 colon, 90.4%; in the test on KM12 colon, 72.1%.

On to `C=COCCCCCCCCCCCCCCCCCC`, for which the growth with SR leukemia is 94.6%; in the test with RPMI-8226 leukemia, 115%; in the test with OVCAR-8 ovarian it was 96.5%; with OVCAR-5 ovarian, 106%; in the test with OVCAR-4 ovarian it was 109%; in the test with IGROV1 ovarian it was 118%. In addition, the growth was 92.6% in the test with OVCAR-3 ovarian; 89.3% in the test on HS 578T breast; 114% in the test with T-47D breast; 103% in the test on BT-549 breast; 114% with MDA-MB-435 melanoma; 104% in the test with SW-620 colon. Further, the growth was 104% in the test with MCF7 breast, 103% in the test on HCT-116 colon, 99.3% in the test on HCC-2998 colon and 92.8% in the test on KM12 colon.

Regarding `COc1ccc(/C=C/C(=O)c2ccc([N+](=O)[O-])cc2)cc1`, the growth was 85.4% with SR leukemia; 78.9% with RPMI-8226 leukemia; 105% with OVCAR-8 ovarian; 111% with OVCAR-5 ovarian; 103% with SK-OV-3 ovarian; 105% with IGROV1 ovarian. The growth in the test with OVCAR-3 ovarian is 113%; in the test with HS 578T breast it was 106%; in the test with T-47D breast it was 98%; in the test on MDA-MB-435 melanoma, 106%; with SW-620 colon, 111%; with MCF7 breast it was 96%. In addition, the values for the growth in the test with HCT-116 colon, in the test with HCC-2998 colon and with KM12 colon were 99.2%, 105% and 98.6%, respectively.

Consider `O=C(NC1=CC(=O)c2ccccc2C1=O)c1ccccc1`, for which the growth in the test with SR leukemia was -0.906% (active); in the test with RPMI-8226 leukemia, 4.25% (active); with OVCAR-8 ovarian, 22.4%; with OVCAR-5 ovarian, 42.2%; in the test on SK-OV-3 ovarian it was 32%; in the test with IGROV1 ovarian, -30.1% (active). For the same molecule, the growth in the test with OVCAR-3 ovarian was -82.5% (active); in the test on HS 578T breast, 25.3%; with NCI/ADR-RES ovarian it was 16.6%; in the test with T-47D breast, -45.6% (active); in the test on MDA-MB-435 melanoma it was 2.96% (active); in the test on SW-620 colon it was -56.2% (active). For the same molecule, the growth with MCF7 breast was 14.3%; in the test with HCT-116 colon, -69% (active); in the test on HCC-2998 colon, 32.3%; with KM12 colon, 11.2%.

Regarding `Cn1cc(-c2csc(-c3c[nH]c4ccccc34)n2)c2cccnc21`, the growth in the test on SR leukemia is 27.4%; with RPMI-8226 leukemia, 21.3%; with OVCAR-8 ovarian, 39.2%; with OVCAR-5 ovarian it was 54%; with SK-OV-3 ovarian, 28.9%; with IGROV1 ovarian it was 42%. The growth is -14.9% (active) in the test with OVCAR-3 ovarian; 60.5% in the test on HS 578T breast; 0.975% (active) in the test on NCI/ADR-RES ovarian; 27.2% in the test with T-47D breast; 49.6% with BT-549 breast; -13.9% (active) with MDA-MB-435 melanoma. Besides, the growth in the test with SW-620 colon was 29.6%; in the test with MCF7 breast it was 13.6%; in the test on HCT-116 colon, 30.5%; with HCC-2998 colon it was 33.2%; with KM12 colon, 32.5%.

Regarding `Oc1cccc2oc(=S)[nH]c12`, the growth was 90.4% with SR leukemia; 106% in the test with RPMI-8226 leukemia; 112% in the test on OVCAR-8 ovarian; 97.4% with OVCAR-5 ovarian; 108% in the test on SK-OV-3 ovarian; 110% in the test with IGROV1 ovarian. Also, the growth in the test with OVCAR-3 ovarian is 125%; in the test with HS 578T breast it was 109%; with NCI/ADR-RES ovarian it was 102%; in the test with T-47D breast, 104%; in the test on MDA-MB-435 melanoma, 115%; in the test on SW-620 colon it was 108%. Further, the growth was 101% in the test with MCF7 breast, 107% in the test with HCT-116 colon, 100% in the test on HCC-2998 colon and 115% in the test with KM12 colon.

With `Clc1ccc(Cn2cc(-c3nc4ccc(Br)nc4n3Cc3ccc(Cl)cc3)c3cccnc32)cc1`, the growth was 61% in the test with SR leukemia; 67.6% in the test on RPMI-8226 leukemia; 77.2% in the test with OVCAR-8 ovarian; 96.9% in the test with OVCAR-5 ovarian; 80.9% in the test on SK-OV-3 ovarian; 77.3% in the test with IGROV1 ovarian. For the same molecule, the growth with OVCAR-3 ovarian was 93.5%; in the test with HS 578T breast it was 92.7%; in the test with T-47D breast, 34.7%; with BT-549 breast, 82.4%; in the test with MDA-MB-435 melanoma it was 105%; with SW-620 colon, 103%. The growth was 57.7% in the test on MCF7 breast, 84.1% in the test on HCT-116 colon, 96.7% in the test on HCC-2998 colon and 95.9% with KM12 colon.

Source of the values: PubChem BioAssay (NCI).
